Source: PubChem BioAssay AID1159580 (chemical genetic matrix, 2015)
Values joined by “and” are separate entries in the source; they are usually repeats but may differ in a detail not shown here. Equal values may be shown once. Out of some 5,500 compounds screened, about 2,000 (36%) were called active. Another 18% or so got no clear call; they are omitted. Cut-off read from the data, not from the text of the source: active = normalized growth mostly below about 0.91 (no sharp cut-off); inconclusive = no clear call, values can overlap the other calls; inactive = mostly above about 0.92. The list shows a part of the results.

Test: chemical genetic growth profiling, strain panel (AID 1159580);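 note: tested at 20 µM; growth read once vehicle control cultures reached saturation at 30 °C; 1 = growth at the plate median or of vehicle wells; lower values mean less growth of the strain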
Details: S. cerevisiae deletion strains, growth OD

Measured: normalized growth

COc1ccc(C[C@H](N)C(=O)N[C@@H]2[C@@H](CO)OC(n3cnc4c(N(C)C)ncnc43)[C@@H]2O)cc1 (stereo partly specified)
inactive: locus YAL013W, strain DEP1, active compounds read low 1.01 | locus YAL021C, strain ccr4, active compounds read low 0.977 | locus YAL026C, strain drs2, active compounds read low 0.996 | locus YAL030W, strain snc1, active compounds read low 0.996 | locus YBL061C, strain skt5, active compounds read low 0.996 | locus YBR009C, strain hhf1, active compounds read low 0.988 | locus YBR021W, strain FUR4, active compounds read low 1 | locus YBR023C, strain chs3, active compounds read low 0.986 | locus YBR171W, strain sec66, active compounds read low 0.976 | locus YBR229C, strain ROT2, active compounds read low 1.01 | locus YBR231C, strain swc5, active compounds read low 0.994 | locus YBR279W, strain paf1, active compounds read low 0.992 | locus YCL011C, strain gbp2, active compounds read low 1 | locus YCL016C, strain dcc1, active compounds read low 1.01 | locus YCL029C, strain bik1, active compounds read low 1.02 | locus YCL069W, strain vba3, active compounds read low 0.992 | locus YCR088W, strain abp1, active compounds read low 0.992 | locus YDL005C, strain med2, active compounds read low 0.995 | locus YDL035C, strain GPR1, active compounds read low 1 | locus YDL040C, strain nat1, active compounds read low 1.01 | locus YDL074C, strain BRE1, active compounds read low 0.988 | locus YDL101C, strain DUN1, active compounds read low 1.01 | locus YDL134C, strain PPH21, active compounds read low 1 | locus YDL185W, strain tfp1, active compounds read low 1.02 | locus YDL192W, strain arf1, active compounds read low 1.02 | locus YDR001C, strain nth1, active compounds read low 0.982 | locus YDR069C, strain doa4, active compounds read low 0.981 | locus YDR101C, strain arx1, active compounds read low 1.02 | locus YDR137W, strain rgp1, active compounds read low 1.01 | locus YDR150W, strain NUM1, active compounds read low 1 | locus YDR159W, strain sac3, active compounds read low 0.981 | locus YDR162C, strain NBP2, active compounds read low 1.02 | locus YDR195W, strain ref2 0.969 | locus YDR297W, strain sur2, active compounds read low 0.996 | locus YDR318W, strain mcm21, active compounds read low 1.02 | locus YDR334W, strain swr1, active compounds read low 0.977 | locus YDR335W, strain msn5, active compounds read low 0.985 | locus YDR388W, active compounds read low 1.02 | locus YDR392W, strain spt3, active compounds read low 1.01 | locus YDR502C, strain sam2, active compounds read low 1 | locus YEL003W, strain gim4, active compounds read low 0.999 | locus YEL037C, strain rad23, active compounds read low 1 | locus YEL061C, strain CIN8 (second series), active compounds read low 0.99 | locus YEL061C, strain CIN8, active compounds read low 1 | locus YER015W, strain faa2, active compounds read low 0.991 | locus YER016W, strain bim1, active compounds read low 1.01 | locus YER110C, active compounds read low 1.02 | locus YER111C, strain swi4, active compounds read low 0.977 | locus YER155C, strain BEM2 (second series), active compounds read low 1.03 | locus YER155C, strain BEM2, active compounds read low 1 | locus YER167W, strain BCK2, active compounds read low 1.02 | locus YFR010W, strain ubp6, active compounds read low 0.995 | locus YGL078C, strain dbp3, active compounds read low 1.02 | locus YGL086W, strain mad1, active compounds read low 1.02 | locus YGL167C, strain pmr1, active compounds read low 1.01 | locus YGL173C, strain kem1, active compounds read low 0.988 | locus YGL227W, strain vid30, active compounds read low 0.992 | locus YGL240W, strain doc1, active compounds read low 0.987 | locus YGL248W, strain PDE1, active compounds read low 1.01 | locus YGL253W, strain hxk2, active compounds read low 0.981 | locus YGR078C, strain PAC10, active compounds read low 0.99 | locus YGR135W, strain pre9, active compounds read low 1 | locus YGR229C, strain SMI1, active compounds read low 0.996 | locus YGR252W, strain gcn5, active compounds read low 1.06 | locus YHR013C, strain ard1, active compounds read low 0.983 | locus YHR027C, strain rpn1, active compounds read low 0.991 | locus YHR030C, strain SLT2, active compounds read low 1.01 | locus YHR079C, strain IRE1 (second series), active compounds read low 1.02 | locus YHR079C, strain IRE1, active compounds read low 0.98 | locus YHR094C, strain hxt1, active compounds read low 1.02 | locus YHR129C, strain ARP1, active compounds read low 1.01 | locus YHR142W, strain chs7, active compounds read low 1 | locus YHR200W, strain rpn10, active compounds read low 1.03 | locus YIL066C, strain RNR3, active compounds read low 1.02 | locus YIL073C, strain SPO22, active compounds read low 1.06 | locus YIL125W, strain kgd1, active compounds read low 1.01 | locus YIR030C, strain dcg1, active compounds read low 1.02 | locus YJL092W, strain hpr5, active compounds read low 0.988 | locus YJL095W, strain BCK1 (second series), active compounds read low 1 | locus YJL095W, strain BCK1, active compounds read low 0.997 and 0.996 | locus YJL115W, strain asf1, active compounds read low 0.984 | locus YJL129C, strain trk1, active compounds read low 0.987 | locus YJL134W, strain LCB3, active compounds read low 1 | locus YJL154C, strain vps35, active compounds read low 0.996 | locus YJL164C, strain tpk1, active compounds read low 1.01 | locus YJL166W, strain qcr8, active compounds read low 0.979 | locus YJL168C, strain set2, active compounds read low 1.01 | locus YJL187C, strain SWE1 (second series), active compounds read low 1.01 | locus YJL187C, strain SWE1, active compounds read low 0.998 | locus YJR043C, strain POL32, active compounds read low 0.995 | locus YJR066W, strain TOR1, active compounds read low 0.937
